This is an account of results in paper PMC4552634, “A New Set of Chemical Starting Points with Plasmodium falciparum Transmission-Blocking Potential for Antimalarial Drug Discovery” (PLoS ONE, 2015).

About 3,200 (25%) of roughly 13,000 compounds showed an effect of 50% or more. The list shows a part of the results.

The test system of this experiment is P. falciparum stage V gametocytes. Also noted: BacTiter-Glo ATP luminescence viability of purified stage V gametocytes in 384-well plates, per cent inhibition versus DMSO. Conditions: 48 h, 5 µM; inhibitor.
Turning to `CCC[C@@H]([C@@H](CC1CCC(C)CC1)C(=O)N[C@@H](CCCCNC(=O)c1ccccn1)C(=O)Nc1nccs1)N(O)C=O` (some centres unmarked) [TCMDC-138151], the “% Inhibition” value is recorded as 22.92%.
The value for `CN(C)C(=O)O[C@@H]1CN[C@H](C#Cc2cc3ncnc(Nc4ccc5c(cnn5Cc5cccc(F)c5)c4)c3s2)C1` [TCMDC-135233] was 25.46%; that for `OC(CNCc1ccccc1OCc1ccccc1)c1cccc(I)c1` (centres unmarked) [TCMDC-140522] was 41.43%.
For `CCOC(=O)CC[C@H](NC(=O)c1ccc(NS(=O)(=O)c2ccc(-c3cnc(N)[nH]c3=O)cc2)cc1)C(=O)OCC` [TCMDC-137679], the “% Inhibition” value is given as 3.183%.
To `CCNc1cc(C(=O)N[C@@H](Cc2ccccc2)[C@H](O)CNCc2cccc(-n3ccnc3)c2)cc(N2CCCC2=O)c1` [TCMDC-141686] belongs 34.28%; to `O=C(NCCCCN1CCC(c2c[nH]c3ccccc23)CC1)c1ccc(-c2ccc(C(F)(F)F)cc2)cc1` [TCMDC-138631], 87.17%.
As to `CN1CCC(N(Cc2ccc(-c3ccc(C(F)(F)F)cc3)cc2)C(=O)Cn2c(SCc3cccc(F)c3F)cc(=O)c3c2CCC3)CC1` [TCMDC-141319], the “% Inhibition” value was determined as 92.96%.
The value for `O=C(/C=C/c1cccc(Cl)c1)N1CCC(C(O)CN2CCC3(CC2)CN(C(=O)/C=C/c2cccc(Cl)c2)c2ccccc23)CC1` (centres unmarked) [TCMDC-134543] was 57.97%; that for `Clc1nc2ccccn2c1C=Cc1ccc2ccccc2n1` [TCMDC-125327] was -7.636%; that for `COc1cccc2cc(C(=O)N[C@@H](CC(C)C)C(=O)N[C@H](C=NNC(=O)OC(C)(C)C)Cc3ccccc3)oc12` [TCMDC-136073] was -20.59%.
The value for `CS(=O)(=O)Nc1cccc(-c2cnc3[nH]cc(-c4cc(N)cc(C(=O)O)c4)c3c2)c1` [TCMDC-136220] was 11.92%.
The value for `O=C(CC1SC(N2N=C(c3cccs3)CC2c2ccccc2)=NC1=O)Nc1ccc(Cl)cc1` (centres unmarked) [TCMDC-124762] was 14.18%.
Regarding `CC1(C)N=C(N)N=C(N)N1OCCCCOc1ccc(Cl)cc1C1CCCCC1` [TCMDC-131659], the “% Inhibition” value is listed as 106.8%.
The value for `O=C(NC1CCN(Cc2ccccc2)CC1)c1ccc(-c2nc3cc4ccccc4cc3[nH]2)s1` [TCMDC-140122] was 18.76%; that for `O=S(=O)(NCCN1CCCC1)c1ccc(-c2cccc(CNC3Cc4ccccc4C3)c2)s1` [TCMDC-132217] was 90.5%.
To `CC(=O)Nc1ccc(CN2CCc3ccc(NS(=O)(=O)c4cccc(OCc5ccc(Cl)cc5)c4)cc3CC2)s1` [TCMDC-132327] belongs 4.938%.
The value for `C=C[C@H]1CN(CCCCCCC)CC[C@H]1CCNc1ccnc2ccc(OC)cc12` [TCMDC-139204] was 104.6%.
For the compound `CCOc1ccc(Nc2cc(C)nc(Nc3ccc(OCC)cc3)n2)cc1` [TCMDC-125772], the “% Inhibition” value was -32.28%.
The value for `CCCCCCCCN1CCCN(C(=O)c2cccc(NC(=O)Nc3ccc4ccccc4c3)c2)CC1` [TCMDC-141690] was -11.26%.
To `CC(=O)N(Cc1ccc(CC(C)NCCc2cccc(Cl)c2)cc1)Cc1ccc(CC(C)NCCc2cccc(Cl)c2)cc1` (stereo not drawn) [TCMDC-139678] belongs 112.1%.
To `Cc1noc(C)c1C(=O)N1CCc2cc3nccc(N4CCN5CCC[C@H]5C4)c3cc21` [TCMDC-140041] belongs -37.7%; to `Oc1ccc(-c2cc(-c3ccc(O)cc3)nc(-c3ccccc3)n2)cc1` [TCMDC-123851], -22.65%.
As for `COc1ccc(CNC2CCN(C)CC2)cc1-c1ccc(S(=O)(=O)NCCN2CCCC2)s1` [TCMDC-132259], the “% Inhibition” value was determined as 103.7%.
The value for `O=C(Nc1cccc(-c2ccc(CN3CCC(O)CC3)cc2)c1)c1cccc(Cl)c1` [TCMDC-132645] was -15.01%; that for `CCC(C)NCc1c(O)ccc2c(CNC(C)CC)c(O)ccc12` (stereo not drawn) [TCMDC-137585] was -26.38%; that for `CCOc1c(Br)cc(Cl)cc1CNCCCNc1nc2ccccc2[nH]1` [TCMDC-140106] was 5.667%.
The value for `Cc1cc(NC(=O)c2cccs2)ccc1OC1CCN(Cc2ccc(C#N)cc2)C1` (stereo not drawn) [TCMDC-133960] was 27%; that for `C=CC[C@H](NC(=O)c1ccc(NS(=O)(=O)c2ccc3nc(N)[nH]c(=O)c3c2)cc1)C(=O)OCCCC` [TCMDC-137699] was 10.92%; that for `CN(C(=O)NCCc1ccccc1)C1CCN(CCCCCNC(=O)/C=C/c2ccc(Cl)c(Cl)c2)CC1` [TCMDC-139523] was -13.13%.
To `CC(CO)(CO)NCc1cc2ccc3ccsc3c2c2ccccc12` [TCMDC-137753] belongs 1.403%; to `COc1ccccc1CCNC(=O)c1cc(Br)cc(N2CCN(c3ccncc3)CC2)c1` [TCMDC-135148], -33.58%.
Consider `CCOC(=O)c1c(C)n(C2CCCCCC2)c2cc(Br)c(O)cc12` [TCMDC-124588], for which the “% Inhibition” value came out at -95.43%.
For the compound `O=C(Nc1cc(F)c(F)c(-c2cccnc2)c1)N1CCc2cc(Cl)c(Cl)cc21` [TCMDC-139065], the “% Inhibition” value is reported as 25.18%.
The value for `O=C(C=Cc1ccc(F)cc1)NC1CCC(CCN2CCc3ccc(-c4cnccn4)cc3CC2)CC1` (centres unmarked) [TCMDC-140328] was 0.8671%.
To `NCC1CCCN1Cc1cccc(-c2ccc(-c3nc4cc(C(F)(F)F)ccc4[nH]3)s2)c1.O=C(O)C(F)(F)F` (centres unmarked) [TCMDC-132992] belongs 36.35%; to `COc1ccc(CNc2nc(NCc3ccc(C(F)(F)F)cc3)c3cc(OC)c(OC)cc3n2)cc1OC` [TCMDC-132016], 104.7%; to `CCCCCCc1cc2cc(-c3nc(-c4ccc(OC)cc4)cs3)c(=O)oc2cc1O` [TCMDC-124081], -11.41%.
The value for `O=C(/C=C/c1ccc(Cl)c(Cl)c1)NC1CCN(CCNC(=O)c2cccc(Cl)c2)CC1` [TCMDC-141950] was -32.49%; that for `Fc1ccc(COc2ccc(Nc3ncnc4ccc(I)cc34)cc2Cl)cc1` [TCMDC-138628] was -1.956%.
Turning to `COc1cccc(C(=O)Nc2ccc(Nc3nc(C)cc(N4CCCCC4)n3)cc2)c1OC` [TCMDC-124963], the “% Inhibition” value was -19.94%.
The value for `COc1ccc2nccc([C@@H](O)CN3CCC(NC(=O)c4ccc(Cl)c(OC)c4)CC3)c2c1` [TCMDC-141113] was -17.86%; that for `Cc1ccc(NC(=O)NCCCCCN2CCC(c3c[nH]c4ccccc34)CC2)cc1I` [TCMDC-139200] was 66.97%; that for `Cc1cc(N2CCN(C(=O)OC(C)(C)C)CC2)ccc1N` [TCMDC-125886] was -87.61%.
As for `COc1ccc(CN2CCN(CCOC(c3ccc(F)cc3)c3ccc(F)cc3)CC2)c(O)c1` [TCMDC-135694], the “% Inhibition” value is 24.37%.
To `CC(=O)Nc1ccc(CNC2Cc3ccc(-c4ccc(Cl)c(Cl)c4)cc3C2)cc1` (centres unmarked) [TCMDC-133070] belongs 12.53%; to `O=C(Nc1cccc(OCCN2CCCC2)c1)Nc1ccc(Cl)c(Cl)c1` [TCMDC-139540], 28.24%.
To `CN(CCN)Cc1ccc(-c2ccc(-c3nc4cc(C(F)(F)F)ccc4[nH]3)s2)cc1.O=C(O)C(F)(F)F` [TCMDC-132821] belongs 65.23%; to `CCN1CCN(c2cc(C)c3cc(NC(=O)c4ccc([N+](=O)[O-])c(C)c4)ccc3n2)CC1` [TCMDC-125576], 24.57%; to `c1ccc(-c2ccc(CNCCCNc3nc4ccccc4[nH]3)cc2)cc1` [TCMDC-136061], 54.24%.
To `COc1ccc(Nc2nc(NCc3cccc(NS(C)(=O)=O)c3)cc(-c3ccc(OC)cc3)n2)cc1` [TCMDC-133457] belongs -11.45%.
With `CCOc1ccc(-c2nc(NC(=O)COc3ccc(OC)cc3)sc2C)cc1` [TCMDC-124329], the “% Inhibition” value was 36.75%.
In the case of `Cc1[nH]c(C)c(-c2ccc(C(F)(F)F)cc2)c(=O)c1Br` [TCMDC-137429], the “% Inhibition” value is 90.2%.
With `Nc1nc(N)c2c(ccc3nccc32)[nH]1` [TCMDC-124301], the “% Inhibition” value was -21.41%.
To `COc1ccc(F)cc1-c1csc(N(c2ccc(F)cc2)C2CCNCC2)n1` [TCMDC-136652] belongs 68.19%; to `Cc1cccc2[nH]c(-c3cccc(-c4ccc(NC(=O)c5ccoc5)cc4)c3)nc12` [TCMDC-136847], 83.68%; to `Cc1ccc(CCC(C)NCC(O)c2cccc(C(F)(F)F)c2)cc1` (stereo not drawn) [TCMDC-131446], 13.09%.
The value for `COc1ccc2ccccc2c1CCCCN1CCN(CC(c2ccc(F)cc2)N2CCN(C3CCCC3)CC2)CC1` (centres unmarked) [TCMDC-135865] was -18.03%; that for `Oc1ccc(CCNc2nc(NCCCOc3ccccc3-c3cccnc3)nc(N3CCNCC3)n2)cc1` [TCMDC-134137] was 19.58%.
The value for `COc1ccc(NC(=O)CCNc2cc(C)nc(NCc3cccc(C)c3)n2)cc1` [TCMDC-134883] was 59.29%; that for `CCCC(=O)Nc1ccc(Cl)c(NC(=O)COc2cc(C)ccc2C(C)C)c1` [TCMDC-123706] was -6.515%.
As for `COc1ccc2ncc(F)c(CCN3CCC(NCc4cc(Br)c5c(c4)OCCO5)CC3)c2n1` [TCMDC-136211], the “% Inhibition” value is 30.05%.
Consider `CCc1sc(N2CCN(C)CC2)nc1C(=O)Nc1ccc(F)cc1C(F)(F)F` [TCMDC-134298], for which the “% Inhibition” value is 16.91%.
The value for `CCCCC/C=C/C(=O)NC1CCC(CN2CCC(c3c[nH]c4ccccc34)CC2)CC1` (centres unmarked) [TCMDC-139709] was 109.3%; that for `Cc1cc(N(C)C2CCN(C)CC2)nc(Nc2ccc(Br)cc2)n1` [TCMDC-137015] was 43.74%; that for `CN(C)CCN(C)Cc1ccc(-c2ccc(NS(=O)(=O)c3cccc4cccnc34)cc2)cc1` [TCMDC-136474] was 21.58%.
The value for `COc1ccc2nccc(N3CCC(SCCNCc4ccc5c(n4)NC(=O)CO5)C3)c2n1` (centres unmarked) [TCMDC-134206] was 10.7%; that for `N=C(N)NCCCCN(Cc1ccccc1)c1ccccc1` [TCMDC-131834] was 24.97%; that for `O=C(NC1CC1)c1ccc2cc(C(=O)N3Cc4ccccc4C(c4ccccc4)C3)ccc2c1` (centres unmarked) [TCMDC-131863] was 5.684%.
